# Article PMC8384837, “Expanding the binding specificity for RNA recognition by a PUF domain”
# Numbering of substitutions follows the chain as printed.
# Assays:
# Experiment in all cases: yeast three-hybrid, YBZ-1, SC-Leu-His + 0.5 mM 3-AT, 4 days
# Conditions in all cases: tags: N-Gal4 AD-HA kept; label: inside an RPR1-promoter hybrid RNA with tandem MS2 sites; ssRNA
# PUM1 PUF domain R4-GRG = PUM1 PUF domain R4-GRG (Homo sapiens, UniProt Q14671 828-1176, N971G;H972R;Q975G)
# Outline: (§1)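 Pumilio-1 PUF domain libraries, randomized at the three base-contacting residues of each repeat, were co-expressed with matching RNA elements from a centromeric plasmid in strain YBZ-1, which carries a LexA–MS2 coat fusion and a HIS3 reporter. Transformants grew for four days on SC-Leu (input) or on SC-Leu-His + 0.5 mM 3-AT (selection), and the repeat regions were PCR-amplified and Illumina-sequenced. The interaction score is the log change in variant frequency from input to selection. That logarithm is base 2, with a pseudocount of 1 where a variant was absent.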
# PUM1 PUF domain R5-SGS = PUM1 PUF domain R5-SGS (Homo sapiens, UniProt Q14671 828-1176, C1007S;R1008G;Q1011S)
# Outline: as §1
# PUM1 PUF domain R5-RRC = PUM1 PUF domain R5-RRC (Homo sapiens, UniProt Q14671 828-1176, C1007R;Q1011C)
# Outline: as §1
# PUM1 PUF domain R5-MGR = PUM1 PUF domain R5-MGR (Homo sapiens, UniProt Q14671 828-1176, C1007M;R1008G;Q1011R)
# Outline: as §1
# PUM1 PUF domain R3-PWG = PUM1 PUF domain R3-PWG (Homo sapiens, UniProt Q14671 828-1176, C935P;R936W;Q939G)
# Outline: as §1
# PUM1 PUF domain R3-TRA = PUM1 PUF domain R3-TRA (Homo sapiens, UniProt Q14671 828-1176, C935T;Q939A)
# Outline: as §1
# PUM1 PUF domain R3-AWG = PUM1 PUF domain R3-AWG (Homo sapiens, UniProt Q14671 828-1176, C935A;R936W;Q939G)
# Outline: as §1
# PUM1 PUF domain R8-NFV = PUM1 PUF domain R8-NFV (Homo sapiens, UniProt Q14671 828-1176, Y1123F;Q1126V)
# Outline: as §1
# PUM1 PUF domain R8-RFC = PUM1 PUF domain R8-RFC (Homo sapiens, UniProt Q14671 828-1176, N1122R;Y1123F;Q1126C)
# Outline: as §1
# PUM1 PUF domain R6-GRQ = target: T1, PUM1 PUF domain R6-GRQ (Homo sapiens, UniProt Q14671 828-1176, N1043G;Y1044R)
# T1 sequence: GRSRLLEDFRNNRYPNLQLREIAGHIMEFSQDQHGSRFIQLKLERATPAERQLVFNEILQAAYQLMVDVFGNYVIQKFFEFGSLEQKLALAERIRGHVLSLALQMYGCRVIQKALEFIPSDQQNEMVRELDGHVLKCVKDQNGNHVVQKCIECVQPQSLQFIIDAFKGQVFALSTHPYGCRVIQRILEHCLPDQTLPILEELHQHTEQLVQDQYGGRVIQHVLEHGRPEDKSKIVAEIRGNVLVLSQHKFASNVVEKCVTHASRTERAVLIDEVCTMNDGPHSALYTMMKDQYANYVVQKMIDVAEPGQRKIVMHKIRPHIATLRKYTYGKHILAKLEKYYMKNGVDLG
# Outline: as §1
# PUM1 PUF domain R6-AYM = target: T2, PUM1 PUF domain R6-AYM (Homo sapiens, UniProt Q14671 828-1176, N1043A;Q1047M)
# T2 sequence: T1 sequence with G216A, R217Y, Q220M
# Outline: as §1
# PUM1 PUF domain R8-KWH = PUM1 PUF domain R8-KWH (Homo sapiens, UniProt Q14671 828-1176, N1122K;Y1123W;Q1126H)
# Outline: as §1
# PUM1 PUF domain R3-APM = PUM1 PUF domain R3-APM (Homo sapiens, UniProt Q14671 828-1176, C935A;R936P;Q939M)
# Outline: as §1
# PUM1 PUF domain R4-CPN = PUM1 PUF domain R4-CPN (Homo sapiens, UniProt Q14671 828-1176, N971C;H972P;Q975N)
# Outline: as §1
# PUM1 PUF domain R7-LNA = PUM1 PUF domain R7-LNA (Homo sapiens, UniProt Q14671 828-1176, S1079L;E1083A)
# Outline: as §1
# PUM1 PUF domain R7-GGR = PUM1 PUF domain R7-GGR (Homo sapiens, UniProt Q14671 828-1176, S1079G;N1080G;E1083R)
# Outline: as §1
# PUM1 PUF domain R1-MYR = PUM1 PUF domain R1-MYR (Homo sapiens, UniProt Q14671 828-1176, S863M;R864Y;Q867R)
# Outline: as §1
# PUM1 PUF domain R1-KYI = PUM1 PUF domain R1-KYI (Homo sapiens, UniProt Q14671 828-1176, S863K;R864Y;Q867I)
# Outline: as §1
# PUM1 PUF domain R3-RAH = PUM1 PUF domain R3-RAH (Homo sapiens, UniProt Q14671 828-1176, C935R;R936A;Q939H)
# Outline: as §1
# PUM1 PUF domain R6-GFE = target: T3, PUM1 PUF domain R6-GFE (Homo sapiens, UniProt Q14671 828-1176, N1043G;Y1044F;Q1047E)
# T3 sequence: T1 sequence with R217F, Q220E
# Outline: as §1
sequence,measurement,setting,value
GGCUAGAACUAGUGGAUCCCCCGGCGCCCGGCGGCUCGAGCCCGGGUAAGUGUAUAUAGUCUGCAUGCCGCCGGGCGCCAUGCCUGCAGGUCGACUCUAGAAAACAUG,binding signal,PUM1 PUF domain R4-GRG,2.09 log2 enrichment (interaction score)
GGCUAGAACUAGUGGAUCCCCCGGCGCCCGGCGGCUCGAGCCCGGGUAAGUGUGAAUAGUCUGCAUGCCGCCGGGCGCCAUGCCUGCAGGUCGACUCUAGAAAACAUG,binding signal,PUM1 PUF domain R5-SGS,2.71 log2 enrichment (interaction score)
same,binding signal,PUM1 PUF domain R5-RRC,1.37 log2 enrichment (interaction score)
GGCUAGAACUAGUGGAUCCCCCGGCGCCCGGCGGCUCGAGCCCGGGUAAGUGUCAAUAGUCUGCAUGCCGCCGGGCGCCAUGCCUGCAGGUCGACUCUAGAAAACAUG,binding signal,PUM1 PUF domain R5-RRC,3.9 log2 enrichment (interaction score)
same,binding signal,PUM1 PUF domain R5-MGR,3.14 log2 enrichment (interaction score)
GGCUAGAACUAGUGGAUCCCCCGGCGCCCGGCGGCUCGAGCCCGGGUAAGUGUAAGUAGUCUGCAUGCCGCCGGGCGCCAUGCCUGCAGGUCGACUCUAGAAAACAUG,binding signal,PUM1 PUF domain R3-PWG,2.38 log2 enrichment (interaction score)
same,binding signal,PUM1 PUF domain R3-TRA,0.89 log2 enrichment (interaction score)
same,binding signal,PUM1 PUF domain R3-AWG,0.66 log2 enrichment (interaction score)
GGCUAGAACUAGUGGAUCCCCCGGCGCCCGGCGGCUCGAGCCCGGGUAAGUGUACAUAGUCUGCAUGCCGCCGGGCGCCAUGCCUGCAGGUCGACUCUAGAAAACAUG,binding signal,PUM1 PUF domain R4-GRG,0.59 log2 enrichment (interaction score)
GGCUAGAACUAGUGGAUCCCCCGGCGCCCGGCGGCUCGAGCCCGGGUAAGUGUAAAUAGUCUGCAUGCCGCCGGGCGCCAUGCCUGCAGGUCGACUCUAGAAAACAUG,binding signal,PUM1 PUF domain R3-PWG,4.24 log2 enrichment (interaction score)
same,binding signal,PUM1 PUF domain R8-NFV,3.02 log2 enrichment (interaction score)
same,binding signal,PUM1 PUF domain R3-TRA,3.6 log2 enrichment (interaction score)
same,binding signal,PUM1 PUF domain R3-AWG,3.6 log2 enrichment (interaction score)
same,binding signal,PUM1 PUF domain R4-GRG,5.19 log2 enrichment (interaction score)
same,binding signal,PUM1 PUF domain R8-RFC,4.53 log2 enrichment (interaction score)
same,binding signal,PUM1 PUF domain R6-GRQ,3.49 log2 enrichment (interaction score)
same,binding signal,PUM1 PUF domain R6-AYM,4.27 log2 enrichment (interaction score)
same,binding signal,PUM1 PUF domain R8-KWH,4.79 log2 enrichment (interaction score)
same,binding signal,PUM1 PUF domain R3-APM,2.44 log2 enrichment (interaction score)
same,binding signal,PUM1 PUF domain R4-CPN,3.19 log2 enrichment (interaction score)
same,binding signal,PUM1 PUF domain R5-RRC,2.21 log2 enrichment (interaction score)
same,binding signal,PUM1 PUF domain R5-MGR,1.08 log2 enrichment (interaction score)
GGCUAGAACUAGUGGAUCCCCCGGCGCCCGGCGGCUCGAGCCCGGGUAAGCGUAAAUAGUCUGCAUGCCGCCGGGCGCCAUGCCUGCAGGUCGACUCUAGAAAACAUG,binding signal,PUM1 PUF domain R8-RFC,5.87 log2 enrichment (interaction score)
GGCUAGAACUAGUGGAUCCCCCGGCGCCCGGCGGCUCGAGCCCGGGUAAGUUUAAAUAGUCUGCAUGCCGCCGGGCGCCAUGCCUGCAGGUCGACUCUAGAAAACAUG,binding signal,PUM1 PUF domain R7-LNA,4.5 log2 enrichment (interaction score)
same,binding signal,PUM1 PUF domain R7-GGR,3.28 log2 enrichment (interaction score)
GGCUAGAACUAGUGGAUCCCCCGGCGCCCGGCGGCUCGAGCCCGGGUAAGUGUUAAUAGUCUGCAUGCCGCCGGGCGCCAUGCCUGCAGGUCGACUCUAGAAAACAUG,binding signal,PUM1 PUF domain R5-RRC,4.61 log2 enrichment (interaction score)
GGCUAGAACUAGUGGAUCCCCCGGCGCCCGGCGGCUCGAGCCCGGGUAAGUGUAAAUUGUCUGCAUGCCGCCGGGCGCCAUGCCUGCAGGUCGACUCUAGAAAACAUG,binding signal,PUM1 PUF domain R1-MYR,3.58 log2 enrichment (interaction score)
GGCUAGAACUAGUGGAUCCCCCGGCGCCCGGCGGCUCGAGCCCGGGUAAGUGUAAAUCGUCUGCAUGCCGCCGGGCGCCAUGCCUGCAGGUCGACUCUAGAAAACAUG,binding signal,PUM1 PUF domain R1-KYI,4.65 log2 enrichment (interaction score)
same,binding signal,PUM1 PUF domain R1-MYR,3.82 log2 enrichment (interaction score)
GGCUAGAACUAGUGGAUCCCCCGGCGCCCGGCGGCUCGAGCCCGGGUAAGUGUAAUUAGUCUGCAUGCCGCCGGGCGCCAUGCCUGCAGGUCGACUCUAGAAAACAUG,binding signal,PUM1 PUF domain R3-PWG,2.22 log2 enrichment (interaction score)
same,binding signal,PUM1 PUF domain R3-TRA,0.43 log2 enrichment (interaction score)
same,binding signal,PUM1 PUF domain R3-AWG,0.35 log2 enrichment (interaction score)
same,binding signal,PUM1 PUF domain R3-RAH,3.61 log2 enrichment (interaction score)
GGCUAGAACUAGUGGAUCCCCCGGCGCCCGGCGGCUCGAGCCCGGGUAAGUGGAAAUAGUCUGCAUGCCGCCGGGCGCCAUGCCUGCAGGUCGACUCUAGAAAACAUG,binding signal,PUM1 PUF domain R6-GFE,5.67 log2 enrichment (interaction score)
